Bioassay records: PubChem, SRMLSC
Spn DPM-DC inh: S. pneumoniae DPM-DC inhibitors, primary screen, biochemical, PK/LDH-coupled NADH fluorescence; diphosphomevalonate decarboxylase (Streptococcus pneumoniae D39); purified DPM-DC; calls only at 10 µM; hit rate 0.49% among 65,000;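 active = the 320 compounds with the highest percent inhibition in the single-dose primary screen, excluding strongly autofluorescent ones, cut at about 32% in these data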;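 also: kinetic rate of NADH fluorescence loss reporting ADP formed by the decarboxylase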
Abs 340nm: compound light absorbance at 340 nm, profiling panel, artefact control, biochemical, MLSMR library, data from PS, PMK, MK assays; compound absorbance at 340 nm, fold over control; fold change at 10 µM; 65,000 tested, under 10 active;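 active = at 10 µM dose, initial 340 nm absorbance at least 2 fold that of control wells; inactive = change under 2 fold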;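 also: initial absorbance extrapolated from kinetic A340 decline of NADH oxidation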
Fluor 339 460: intrinsic fluorescence of library compounds, ex339/em460 – biochemical, MLSMR library, data from DPM-DC assay, artefact control, profiling panel; compound autofluorescence, ex339/em460 nm, NADH buffer; active compounds read high; 1 = no-compound wells, NADH background; fluorescence fold increase at 10 µM; hit rate 5.5% among 65,000;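 active = at 10 µM, mean starting fluorescence two-fold or more over control wells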;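 also: signal is the first read of a kinetic run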
Spn PMK inh: S. pneumoniae PMK inhibitors, primary screen, biochemical, mevalonate pathway, pilot trial included | phosphomevalonate kinase (Streptococcus pneumoniae D39) | purified PMK, PK/LDH-coupled NADH absorbance 340 nm | inhibition, % at 10 µM | hit rate 0.49% among 65,000 | AID 539, 2006;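 active = top-ranked compounds by inhibition in the single 10 µM screen, taking a fixed number of the strongest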;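 also: 0% = full reaction with DMSO carrier and 100% = background rate without enzyme reaction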
MK inhibit: S. pneumoniae MK inhibitors, primary screen, biochemical, PK/LDH-coupled NADH absorbance; AID 555, 2006; hit rate 0.48% among 65,000; purified MK, PK/LDH-coupled NADH absorbance 340 nm; inhibition, % at 10 µM;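 active = ranked among the strongest by inhibition in the single 10 µM screen, a fixed top-ranked set picked for dose follow-up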
NADH coupling: inhibitors of PK/LDH coupling enzymes, profiling panel, artefact control, biochemical, MLSMR library | coupled PK/LDH NADH assays, four targets | IC50, µM (highest dose often 10 µM), for inactives: at the highest dose inhibition | hit rate 0.02% among 65,000 | AID 774, 2007;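 active = single-dose screening hits from any of four coupled enzyme assays that gave an IC50 when retested across doses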;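 also: the DPM-DC format reads NADH fluorescence rather than 340 nm absorbance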
An asterisk follows results filed as active; i = inactive; x = no result shown; + = active, no number; [ ] = another dose, or the depositor's remark. Sampled rows, rich in hits. Any-hit rate of the full collection: about 6.5%.

SMILES	Spn DPM-DC inh	Abs 340nm	Fluor 339 460	Spn PMK inh	MK inhibit	NADH coupling
Cc1cc(-c2ccccc2)nc2cc(C(N)=O)nn12	+	1	2*	3	13	8%
CCOc1cc2nc(-c3ccc(OC)c(OC)c3)nc(N3CCOCC3)c2cc1OC	i	1.1	1.5	6	10	15%
COc1cccc2[nH]c3c(=O)n(CCN(C)C)cnc3c12	x	1	3.8*	16	13	15%
CNC(=O)c1cc2c(=O)n3cccc(C)c3nc2n1C	x	1.1	5*	10	6	8%
COc1ccc2nc3oc(C(=O)N4CCCCC4)cc3cc2c1	x	1	3.4*	9	0	16%
Cc1ccc(Cn2nnc3c(=O)n(Cc4ccccc4C)cnc32)cc1	i	1	1	8	6	5%
COC(=O)c1[nH]c2cccc(OC)c2c1NC(=O)CCN1CCN(c2ccccc2F)CC1	i	1	3.1*	14	11	13%
O=C(c1ccco1)N1CCN(c2nc3ccccc3c(=O)n2-c2ccccc2)CC1	i	1.1	1.8	4	4	3%
CCN(CC)c1ccc(-n2cc3c(=O)n(C)c(=O)n(C)c3c2)cc1	x	1.1	3.7*	13	0	7%
Cc1ccc(N(C(=O)Cn2nnc3ccccc32)C(C(=O)NC2CCCCC2)c2cn(C)nc2C)cc1 (stereo not given)	i	0.99	1.1	11	6	6%
COCC(=O)N(Cc1cc2cc(OC)ccc2[nH]c1=O)c1ccccc1OC	i	1	2.6*	0	8	9%
COc1ccccc1-c1nc(C#N)c(N2CCN(c3ccccc3)CC2)o1	i	1	1.7	14	14	4%
CCC(Sc1nc(=O)cc(N)n1-c1ccccc1)C(=O)Nc1ccc(Cl)cn1 (stereo not given)	i	1	1.1	8	4	4%
c1coc(-c2nnc(-c3cccs3)o2)c1	x	1	3.4*	24	0	6%
Cc1ccc(NC(=O)N2CCC(c3nc4c(nnn4Cc4cccc(Cl)c4)c(=O)[nH]3)CC2)cc1	i	1	1.1	5	4	3%
Cc1nc2ccc(N)cc2c(=O)n1Cc1ccc(Cl)cc1	x	1.1	3.7*	17	11	14%
CC1CCOC2(O1)C(=O)N(CN1CCN(c3ccccc3F)CC1)c1ccccc12 (stereo not given)	i	0.96	1.1	16	3	6%
COC(=O)c1cc(Br)c(=O)n(CCC2=CCCCC2)c1	i	1	1.1	14	6	2%
CC(c1ccco1)N(C(=O)CSc1ccc(Br)cc1)c1ccccn1 (stereo not given)	i	1	1.1	13	1	5%
CC(c1ccccc1)C(CC(=O)O)C(=O)NC1CCCCC1 (stereo not given)	i	1	1.1	27*	8	12%
O=C(Cn1ncc2c(=O)oc3ccccc3c21)Nc1nc2ccccc2s1	i	0.98	1	9	6	3%
CCC1CCCN1Cn1cnc2c([nH]c3ccc(OC)cc32)c1=O (stereo not given)	x	1	3*	3	12	2%
Cc1cccc(C2Nc3ccccc3C(=O)N2CCc2ccccc2)n1 (stereo not given)	x	1	2.2*	7	7	7%
COCCn1c(=NC(=O)CSC(C)=O)sc2cc(OC)ccc21	i	1.1	1.4	4	5	13%
CCN(CCO)Cc1cc(=O)oc2c(C)c(C)ccc12	i	1.1	1.2	0	4	1%
CCOC(=O)Cn1c(=O)oc2cc(S(=O)(=O)NCCc3ccc(OCC)c(OCC)c3)ccc21	i	1	1.1	11	0	4%
Cc1cccc2cc3c(NC(=O)CC(C)C)nn(C)c3nc12	i	1	2.9*	9	8	11%
CCOC(=O)c1cc2c(=O)n3cccc(C)c3nc2n(CCCOC)c1=NC(=O)c1cccnc1	x	1.1	2.3*	29*	15	14µM*[fluoresces]
CCN1c2ccccc2-c2nc3ccccc3n2C1c1ccccn1 (stereo not given)	x	1	3.8*	5	10	8%
